Assay results as given in article PMC7862700, “An all-to-all approach to the identification of sequence-specific readers for epigenetic DNA modifications on cytosine”.

What was measured:
Experiment in all cases: DAPPL (digital affinity profiling via proximity ligation, sequencing); 10 mM Tris-HCl pH 7.5, 50 mM NaCl, 1 mM DTT, 4% glycerol, room temperature, 30 min; GST-TFs on glutathione beads, 16-mer random dsDNA library, 0.1% formaldehyde crosslink after washing; high values mean tight binding
FEV = molecular target: T1, FEV (Homo sapiens, UniProt Q99581 1-238); conditions: protein: recombinant; tags: N-terminal GST; dsDNA, one strand shown
T1 sequence: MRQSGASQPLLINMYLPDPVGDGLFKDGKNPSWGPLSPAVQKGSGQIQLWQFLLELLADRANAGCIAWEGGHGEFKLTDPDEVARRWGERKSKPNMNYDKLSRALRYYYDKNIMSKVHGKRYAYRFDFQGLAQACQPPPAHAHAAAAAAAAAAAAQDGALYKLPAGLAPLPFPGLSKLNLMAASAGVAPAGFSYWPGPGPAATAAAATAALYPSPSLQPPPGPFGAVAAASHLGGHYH
How it was run: (§1)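 Each value of binding signal is a hexamer's read frequency for a factor divided by the same hexamer's frequency in the tag-only sample. Barcoded, bead-captured GST fusions of human transcription factors made in yeast were pooled with that sample and incubated with 200 nmole of a random double-stranded 16-mer DNA library in Tris/NaCl/DTT/glycerol buffer at room temperature for 30 min. Washing, 0.1% formaldehyde crosslinking, proximity ligation, PCR and Illumina NextSeq500 sequencing followed.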

ETV5 = ETV5 (Homo sapiens, UniProt P41161 1-510); conditions: protein: recombinant; tags: N-terminal GST; dsDNA, one strand shown
How it was run: as §1

HSF1 = HSF1 (Homo sapiens, UniProt Q00613 1-529); conditions: protein: recombinant; tags: N-terminal GST; chain copies: 3; dsDNA, one strand shown
How it was run: as §1

SPIC = molecular target: T2, SPIC (Homo sapiens, UniProt Q8N5J4 1-248); conditions: protein: recombinant; tags: N-terminal GST; dsDNA, one strand shown
T2 sequence: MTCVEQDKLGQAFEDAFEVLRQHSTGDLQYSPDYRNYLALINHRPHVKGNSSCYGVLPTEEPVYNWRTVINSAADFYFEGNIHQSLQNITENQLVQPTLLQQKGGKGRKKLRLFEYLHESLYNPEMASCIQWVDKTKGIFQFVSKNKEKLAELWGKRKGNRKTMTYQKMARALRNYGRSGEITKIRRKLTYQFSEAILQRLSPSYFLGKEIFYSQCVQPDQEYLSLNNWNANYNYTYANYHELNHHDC
How it was run: as §1

ELF4 = ELF4 (Homo sapiens, UniProt Q99607 1-663); conditions: protein: recombinant; tags: N-terminal GST; dsDNA, one strand shown
How it was run: as §1

ELK4 = molecular target: T3, ELK4 (Homo sapiens, UniProt P28324-2 1-405); conditions: protein: recombinant; tags: N-terminal GST; dsDNA, one strand shown
T3 sequence: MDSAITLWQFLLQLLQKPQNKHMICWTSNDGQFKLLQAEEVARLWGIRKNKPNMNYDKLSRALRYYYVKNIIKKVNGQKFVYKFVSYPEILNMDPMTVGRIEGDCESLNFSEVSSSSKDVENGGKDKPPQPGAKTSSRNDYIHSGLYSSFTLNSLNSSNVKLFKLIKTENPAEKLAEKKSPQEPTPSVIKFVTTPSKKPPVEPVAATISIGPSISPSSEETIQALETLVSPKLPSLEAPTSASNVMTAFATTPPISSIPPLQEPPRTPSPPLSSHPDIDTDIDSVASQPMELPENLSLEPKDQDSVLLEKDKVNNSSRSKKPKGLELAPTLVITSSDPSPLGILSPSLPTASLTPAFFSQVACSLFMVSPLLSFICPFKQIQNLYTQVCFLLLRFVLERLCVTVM
How it was run: as §1

ETV2 = molecular target: T4, ETV2 (Homo sapiens, UniProt O00321 1-342); conditions: protein: recombinant; tags: N-terminal GST; dsDNA, one strand shown
T4 sequence: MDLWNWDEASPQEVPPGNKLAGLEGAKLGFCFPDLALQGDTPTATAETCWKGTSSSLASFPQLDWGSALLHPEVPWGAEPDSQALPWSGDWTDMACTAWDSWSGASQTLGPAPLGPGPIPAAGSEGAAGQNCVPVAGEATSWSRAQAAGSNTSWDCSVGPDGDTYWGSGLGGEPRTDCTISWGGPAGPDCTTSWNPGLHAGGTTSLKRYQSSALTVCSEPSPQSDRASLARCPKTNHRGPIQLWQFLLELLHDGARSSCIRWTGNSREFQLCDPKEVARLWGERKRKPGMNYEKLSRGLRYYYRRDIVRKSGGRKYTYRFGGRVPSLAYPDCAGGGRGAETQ
How it was run: as §1

ELF3 = molecular target: T5, ELF3 (Homo sapiens, UniProt P78545 1-371); conditions: protein: recombinant; tags: N-terminal GST; dsDNA, one strand shown
T5 sequence: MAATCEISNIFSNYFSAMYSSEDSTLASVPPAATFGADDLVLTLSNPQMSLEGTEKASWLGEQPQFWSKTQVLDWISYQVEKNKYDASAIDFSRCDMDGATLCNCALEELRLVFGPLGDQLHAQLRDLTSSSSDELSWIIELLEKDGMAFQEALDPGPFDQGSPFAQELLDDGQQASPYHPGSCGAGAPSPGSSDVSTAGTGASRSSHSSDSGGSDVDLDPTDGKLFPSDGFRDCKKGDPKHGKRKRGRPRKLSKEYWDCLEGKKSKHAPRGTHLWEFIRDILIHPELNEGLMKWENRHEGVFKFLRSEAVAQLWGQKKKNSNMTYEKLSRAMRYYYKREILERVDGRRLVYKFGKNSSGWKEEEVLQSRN
How it was run: as §1

CRX = CRX (Homo sapiens, UniProt O43186 1-299); conditions: protein: recombinant; tags: N-terminal GST; dsDNA, one strand shown
How it was run: as §1

ETV1 = ETV1 (Homo sapiens, UniProt P50549 1-477); conditions: protein: recombinant; tags: N-terminal GST; dsDNA, one strand shown
How it was run: as §1

ERF = molecular target: T6, ERF (Homo sapiens, UniProt P50548 1-548); conditions: protein: recombinant; tags: N-terminal GST; dsDNA, one strand shown
T6 sequence: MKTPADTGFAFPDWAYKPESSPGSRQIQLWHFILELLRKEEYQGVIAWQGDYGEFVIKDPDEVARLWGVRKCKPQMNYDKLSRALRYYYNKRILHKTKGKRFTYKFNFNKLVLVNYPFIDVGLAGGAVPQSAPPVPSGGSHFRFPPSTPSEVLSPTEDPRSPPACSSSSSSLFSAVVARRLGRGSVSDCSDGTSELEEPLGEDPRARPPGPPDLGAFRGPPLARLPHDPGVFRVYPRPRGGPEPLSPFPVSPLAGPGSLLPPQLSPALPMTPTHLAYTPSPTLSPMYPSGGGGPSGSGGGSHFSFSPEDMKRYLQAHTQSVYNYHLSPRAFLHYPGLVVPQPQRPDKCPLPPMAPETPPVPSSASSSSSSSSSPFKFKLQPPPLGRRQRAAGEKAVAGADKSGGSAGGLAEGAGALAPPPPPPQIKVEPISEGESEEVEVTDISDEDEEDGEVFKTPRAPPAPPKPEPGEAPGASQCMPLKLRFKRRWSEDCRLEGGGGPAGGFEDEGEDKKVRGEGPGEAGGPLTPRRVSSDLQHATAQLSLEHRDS
How it was run: as §1

ETV3L = molecular target: T7, ETV3L (Homo sapiens, UniProt Q6ZN32 1-361); conditions: protein: recombinant; tags: N-terminal GST; dsDNA, one strand shown
T7 sequence: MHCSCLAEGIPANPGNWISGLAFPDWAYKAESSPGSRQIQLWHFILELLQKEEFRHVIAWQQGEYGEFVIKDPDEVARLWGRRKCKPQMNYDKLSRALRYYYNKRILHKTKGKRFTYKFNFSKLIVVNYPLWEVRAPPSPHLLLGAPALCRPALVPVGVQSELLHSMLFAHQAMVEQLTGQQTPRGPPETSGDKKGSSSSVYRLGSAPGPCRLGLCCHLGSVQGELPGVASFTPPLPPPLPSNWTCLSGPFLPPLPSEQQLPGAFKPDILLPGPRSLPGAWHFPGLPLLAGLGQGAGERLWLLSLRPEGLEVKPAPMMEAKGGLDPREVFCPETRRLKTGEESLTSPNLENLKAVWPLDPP
How it was run: as §1

ETS2 = molecular target: T8, ETS2 (Homo sapiens, UniProt P15036 1-469); conditions: protein: recombinant; tags: N-terminal GST; dsDNA, one strand shown
T8 sequence: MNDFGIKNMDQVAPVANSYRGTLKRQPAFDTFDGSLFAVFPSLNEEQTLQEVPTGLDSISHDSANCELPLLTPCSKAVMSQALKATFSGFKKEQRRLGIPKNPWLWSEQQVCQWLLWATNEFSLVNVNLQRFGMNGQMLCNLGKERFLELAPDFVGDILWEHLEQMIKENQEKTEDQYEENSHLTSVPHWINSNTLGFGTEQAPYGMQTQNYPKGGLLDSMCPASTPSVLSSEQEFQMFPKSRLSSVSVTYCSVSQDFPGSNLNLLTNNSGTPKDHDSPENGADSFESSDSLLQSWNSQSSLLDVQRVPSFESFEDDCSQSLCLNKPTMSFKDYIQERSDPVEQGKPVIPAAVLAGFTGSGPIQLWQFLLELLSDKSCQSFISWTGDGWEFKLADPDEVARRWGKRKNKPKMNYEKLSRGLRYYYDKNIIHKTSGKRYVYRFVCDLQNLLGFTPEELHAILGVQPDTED
How it was run: as §1

SPDEF = molecular target: T9, SPDEF (Homo sapiens, UniProt O95238 1-335); conditions: protein: recombinant; tags: N-terminal GST; dsDNA, one strand shown
T9 sequence: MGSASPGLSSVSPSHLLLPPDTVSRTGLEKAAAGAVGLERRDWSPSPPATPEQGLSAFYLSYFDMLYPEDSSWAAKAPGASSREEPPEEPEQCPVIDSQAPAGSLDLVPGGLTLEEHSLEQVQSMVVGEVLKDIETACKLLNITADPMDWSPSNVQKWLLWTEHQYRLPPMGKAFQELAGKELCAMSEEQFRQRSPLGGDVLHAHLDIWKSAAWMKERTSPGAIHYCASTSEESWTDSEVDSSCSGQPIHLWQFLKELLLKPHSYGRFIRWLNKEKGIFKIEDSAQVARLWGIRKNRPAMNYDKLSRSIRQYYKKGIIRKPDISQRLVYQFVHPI
How it was run: as §1

ETV7 = molecular target: T10, ETV7 (Homo sapiens, UniProt Q9Y603 1-341); conditions: protein: recombinant; tags: N-terminal GST; dsDNA, one strand shown
T10 sequence: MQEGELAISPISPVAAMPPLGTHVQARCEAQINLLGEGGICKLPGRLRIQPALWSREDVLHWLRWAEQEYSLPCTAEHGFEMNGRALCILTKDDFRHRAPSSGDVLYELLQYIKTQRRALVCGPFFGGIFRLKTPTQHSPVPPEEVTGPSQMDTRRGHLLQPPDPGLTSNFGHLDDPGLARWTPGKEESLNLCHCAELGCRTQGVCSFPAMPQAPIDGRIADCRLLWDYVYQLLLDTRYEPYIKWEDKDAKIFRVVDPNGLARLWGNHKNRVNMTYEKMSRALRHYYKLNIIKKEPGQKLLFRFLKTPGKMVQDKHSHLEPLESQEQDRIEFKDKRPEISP
How it was run: as §1

ELF5 = molecular target: T11, ELF5 (Homo sapiens, UniProt Q9UKW6-2 1-255); conditions: protein: recombinant; tags: N-terminal GST; dsDNA, one strand shown
T11 sequence: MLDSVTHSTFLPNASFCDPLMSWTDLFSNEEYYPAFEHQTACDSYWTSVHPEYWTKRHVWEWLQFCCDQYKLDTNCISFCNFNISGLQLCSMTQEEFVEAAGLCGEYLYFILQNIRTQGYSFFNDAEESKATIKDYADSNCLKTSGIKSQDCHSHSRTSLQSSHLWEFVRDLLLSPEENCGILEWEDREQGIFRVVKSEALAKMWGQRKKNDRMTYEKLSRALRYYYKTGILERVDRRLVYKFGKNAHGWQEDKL
How it was run: as §1

ETV3 = molecular target: T12, ETV3 (Homo sapiens, UniProt P41162-2 1-143); conditions: protein: recombinant; tags: N-terminal GST; dsDNA, one strand shown
T12 sequence: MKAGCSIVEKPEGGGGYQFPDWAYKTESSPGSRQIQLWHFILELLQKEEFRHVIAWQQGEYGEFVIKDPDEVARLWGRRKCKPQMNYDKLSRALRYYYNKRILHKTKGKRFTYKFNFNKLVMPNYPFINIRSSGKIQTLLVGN
How it was run: as §1

ETV6 = ETV6 (Homo sapiens, UniProt P41212 1-452); conditions: protein: recombinant; tags: N-terminal GST; dsDNA, one strand shown
How it was run: as §1

ETV1, sequence (P50549 whole entry): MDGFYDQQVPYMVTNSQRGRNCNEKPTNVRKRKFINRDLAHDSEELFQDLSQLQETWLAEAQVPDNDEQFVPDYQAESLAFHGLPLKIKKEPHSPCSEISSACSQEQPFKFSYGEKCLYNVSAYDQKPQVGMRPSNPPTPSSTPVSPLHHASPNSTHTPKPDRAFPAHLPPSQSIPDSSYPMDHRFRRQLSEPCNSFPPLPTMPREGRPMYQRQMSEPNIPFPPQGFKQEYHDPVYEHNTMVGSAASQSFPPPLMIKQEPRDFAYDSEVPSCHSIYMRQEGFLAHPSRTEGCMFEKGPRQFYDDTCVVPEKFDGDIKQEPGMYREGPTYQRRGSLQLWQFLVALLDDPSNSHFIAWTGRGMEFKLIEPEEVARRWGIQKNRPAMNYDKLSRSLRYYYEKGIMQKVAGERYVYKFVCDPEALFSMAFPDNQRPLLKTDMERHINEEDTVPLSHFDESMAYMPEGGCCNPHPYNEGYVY
ELF4, sequence (Q99607 whole entry): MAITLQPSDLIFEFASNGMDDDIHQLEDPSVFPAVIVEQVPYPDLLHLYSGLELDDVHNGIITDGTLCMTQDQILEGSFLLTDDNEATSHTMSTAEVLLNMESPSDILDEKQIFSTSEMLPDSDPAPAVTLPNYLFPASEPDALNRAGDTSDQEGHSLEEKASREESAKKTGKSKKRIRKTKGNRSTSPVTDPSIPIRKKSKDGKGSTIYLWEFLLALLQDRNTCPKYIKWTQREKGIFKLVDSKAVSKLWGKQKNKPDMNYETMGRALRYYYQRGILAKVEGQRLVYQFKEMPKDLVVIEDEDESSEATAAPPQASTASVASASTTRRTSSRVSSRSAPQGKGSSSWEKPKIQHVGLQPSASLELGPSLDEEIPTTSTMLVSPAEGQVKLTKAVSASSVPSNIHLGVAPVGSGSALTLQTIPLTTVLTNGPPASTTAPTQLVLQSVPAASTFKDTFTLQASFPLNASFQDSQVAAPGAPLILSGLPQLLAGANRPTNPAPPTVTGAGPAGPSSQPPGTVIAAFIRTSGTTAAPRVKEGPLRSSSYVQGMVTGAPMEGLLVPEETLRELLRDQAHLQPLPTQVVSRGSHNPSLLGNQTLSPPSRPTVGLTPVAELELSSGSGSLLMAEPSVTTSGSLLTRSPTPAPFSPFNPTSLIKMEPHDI
ETV6, sequence (P41212 whole entry): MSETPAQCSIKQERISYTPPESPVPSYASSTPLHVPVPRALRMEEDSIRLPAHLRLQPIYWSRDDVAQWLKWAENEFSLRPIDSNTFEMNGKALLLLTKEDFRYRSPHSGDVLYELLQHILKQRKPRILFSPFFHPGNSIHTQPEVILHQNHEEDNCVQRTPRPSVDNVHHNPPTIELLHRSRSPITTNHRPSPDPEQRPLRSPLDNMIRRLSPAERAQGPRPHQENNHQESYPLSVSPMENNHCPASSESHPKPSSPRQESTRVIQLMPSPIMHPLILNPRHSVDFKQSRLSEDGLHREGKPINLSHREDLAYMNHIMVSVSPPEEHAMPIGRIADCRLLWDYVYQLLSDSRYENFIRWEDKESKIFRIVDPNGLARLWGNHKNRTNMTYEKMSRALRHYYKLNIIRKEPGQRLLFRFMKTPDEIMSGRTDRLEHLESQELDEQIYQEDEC
HSF1, sequence (Q00613 whole entry): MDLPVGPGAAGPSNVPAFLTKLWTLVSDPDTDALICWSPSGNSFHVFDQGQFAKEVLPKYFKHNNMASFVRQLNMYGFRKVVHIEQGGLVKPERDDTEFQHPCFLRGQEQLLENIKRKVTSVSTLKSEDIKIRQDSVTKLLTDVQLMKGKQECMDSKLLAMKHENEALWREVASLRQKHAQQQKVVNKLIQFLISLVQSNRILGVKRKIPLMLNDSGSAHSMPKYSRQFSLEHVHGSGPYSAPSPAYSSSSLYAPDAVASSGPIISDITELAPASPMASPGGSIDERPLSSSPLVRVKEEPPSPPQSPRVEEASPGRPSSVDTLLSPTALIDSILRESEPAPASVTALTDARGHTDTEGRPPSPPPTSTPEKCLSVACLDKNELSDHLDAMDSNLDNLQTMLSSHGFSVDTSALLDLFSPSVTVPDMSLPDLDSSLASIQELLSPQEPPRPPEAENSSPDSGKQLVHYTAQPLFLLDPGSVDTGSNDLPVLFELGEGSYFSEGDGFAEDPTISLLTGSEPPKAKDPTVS
ETV5, sequence (P41161 whole entry): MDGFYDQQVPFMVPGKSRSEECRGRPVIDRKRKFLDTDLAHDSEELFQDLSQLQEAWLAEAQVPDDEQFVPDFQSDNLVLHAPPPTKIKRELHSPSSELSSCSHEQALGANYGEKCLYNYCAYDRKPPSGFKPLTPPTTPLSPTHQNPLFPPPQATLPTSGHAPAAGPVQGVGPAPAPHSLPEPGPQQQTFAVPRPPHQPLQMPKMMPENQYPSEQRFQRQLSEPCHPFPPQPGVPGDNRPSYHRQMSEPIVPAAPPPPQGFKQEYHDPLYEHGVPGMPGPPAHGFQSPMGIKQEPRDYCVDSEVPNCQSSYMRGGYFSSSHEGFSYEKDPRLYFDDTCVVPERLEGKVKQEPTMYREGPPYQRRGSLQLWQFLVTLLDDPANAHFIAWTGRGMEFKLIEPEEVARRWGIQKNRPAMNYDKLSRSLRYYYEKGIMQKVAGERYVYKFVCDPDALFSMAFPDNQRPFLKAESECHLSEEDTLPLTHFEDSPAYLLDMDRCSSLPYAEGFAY
CRX, sequence (O43186 whole entry): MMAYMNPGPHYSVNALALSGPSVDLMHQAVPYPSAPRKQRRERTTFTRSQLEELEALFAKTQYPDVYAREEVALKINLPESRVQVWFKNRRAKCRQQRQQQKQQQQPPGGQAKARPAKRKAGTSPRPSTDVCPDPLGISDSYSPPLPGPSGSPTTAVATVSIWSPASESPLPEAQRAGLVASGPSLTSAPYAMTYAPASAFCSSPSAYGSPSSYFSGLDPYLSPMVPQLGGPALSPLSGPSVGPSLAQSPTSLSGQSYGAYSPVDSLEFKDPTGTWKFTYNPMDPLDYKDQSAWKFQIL

Sequence: TTCCTG
- binding signal (FEV): 2.13 fold enrichment (6-mer frequency, TF over GST control)
- binding signal (ETV5): 2.57 fold enrichment (6-mer frequency, TF over GST control)
- binding signal (HSF1): 1.63 fold enrichment (6-mer frequency, TF over GST control)
- binding signal (SPIC): 2.31 fold enrichment (6-mer frequency, TF over GST control)
- binding signal (ELF4): 2.05 fold enrichment (6-mer frequency, TF over GST control)
- binding signal (ELK4): 1.78 fold enrichment (6-mer frequency, TF over GST control)
- binding signal (ETV2): 2.46 fold enrichment (6-mer frequency, TF over GST control)
- binding signal (ELF3): 2.23 fold enrichment (6-mer frequency, TF over GST control)
- binding signal (CRX): 1.12 fold enrichment (6-mer frequency, TF over GST control)
- binding signal (ETV1): 2.22 fold enrichment (6-mer frequency, TF over GST control)
- binding signal (ERF): 1.87 fold enrichment (6-mer frequency, TF over GST control)
- binding signal (ETV3L): 2.35 fold enrichment (6-mer frequency, TF over GST control)
- binding signal (ETS2): 2.4 fold enrichment (6-mer frequency, TF over GST control)
- binding signal (SPDEF): 2.25 fold enrichment (6-mer frequency, TF over GST control)
- binding signal (ETV7): 2.03 fold enrichment (6-mer frequency, TF over GST control)
- binding signal (ELF5): 3.79 fold enrichment (6-mer frequency, TF over GST control)
- binding signal (ETV3): 2.66 fold enrichment (6-mer frequency, TF over GST control)
- binding signal (ETV6): 2.57 fold enrichment (6-mer frequency, TF over GST control)
